# NFkB transloc inh: blocks IL-1B driven NFkB nuclear translocation in HUVEC cells; inhibition, % at 2 µM; AID 796; HUVEC IL-1B NFkB p65 nuclear translocation imaging; 94,000 tested, 0.43% active;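 active = inhibition above about 30% together with a positive call from visual inspection of the well image, limit read from the data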;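 also: nuclear over cytoplasmic p65 intensity ratio measured by imaging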
# NFkB transloc pot: enhances IL-1B driven NFkB nuclear translocation; HUVEC IL-1B NFkB p65 nuclear translocation imaging; activation, % at 2 µM; 94,000 tested, 0.3% active;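 active = activation above 40%, about the mean plus 3 SD, also judged a hit on visual image review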;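 also: percent activation is computed from the nuclear over cytoplasmic p65 intensity ratio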
# E-sel TNF inh: TNF alpha driven E-selectin expression inhibition; inhibition, % at 2 µM; HUVEC TNFa-induced E-selectin immunofluorescence, high content; 120,000 tested, 0.71% active; AID 1246;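 active = inhibition above the batch mean plus 3 SD, and confirmed as a hit on visual image review, cut at about 43% in these data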
# VCAM1 TNFa inh: reduces TNF alpha induced VCAM1 expression in HUVEC. HUVEC TNFa-induced VCAM-1 immunofluorescence, high-content imaging. inhibition, % at 2 µM. 95,000 tested, 0.48% active;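 active = inhibition above the batch mean plus 3 SD, with images confirmed as a hit by eye, cut at about 37% in these data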
# IL1B cytotox: toxic to HUVEC cells under IL-1B stimulation; HUVEC cell count loss, Hoechst imaging, IL-1B stimulated; cell count reduction, % at 2 µM; 94,000 tested, 0.41% active; AID 845;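 active = cell count reduction more than 3 SD above the screen-wide mean, cut at about 70% in these data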
# HUVEC tox TNFa: toxic to HUVEC cells under TNF alpha stimulation; AID 848; cell count reduction, % at 2 µM; HUVEC TNFalpha-stimulated, Hoechst cell count, imaging; 93,000 tested, 0.17% active;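 active = cell count reduction exceeding the screen mean by over 5 SD, scaled to untreated wells per plate, cut at about 78% in these data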;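 also: cells counted after 24 h of TNF alpha exposure following the 1 h pretreatment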
# A number is an active result; – = inactive; · = no result given. An excerpt weighted towards active compounds, which were near 1.7% of everything screened.
SMILES,NFkB transloc inh,NFkB transloc pot,E-sel TNF inh,VCAM1 TNFa inh,IL1B cytotox,HUVEC tox TNFa
CCn1c(SCC(=O)Nc2cc3oc4ccccc4c3cc2OC)nnc1-c1cccs1,–,40.7,–,–,–,–
COc1ccc(CCNC(=O)COC(=O)c2ccc(N3CCCC3=O)cc2)cc1,·,·,–,·,·,·
Cc1cccc(N(C)S(=O)(=O)c2ccc3[nH]cc(C(=O)N4CCOCC4)c(=O)c3c2)c1,–,–,–,–,–,–
O=C(NCCCN1CCN(c2cccc(Cl)c2)CC1)c1cccc(N2CCCC2=O)c1,–,46,–,–,–,–
COc1c(C)cc(Br)cc1C(=O)O,–,–,–,–,90,–
COc1ccc(NC(=O)c2ccc(C)cc2Cl)c([N+](=O)[O-])c1,–,–,–,–,78.7,–
COC(=O)N/N=C(\C)c1ccccc1Br,–,–,–,–,–,–
O=C(Nc1nc(N2C(=O)c3ccccc3C2=O)n(-c2ccccc2)n1)c1ccc(Cl)cc1,–,–,–,–,–,–
CCc1cccc(CC)c1NC(=O)C1SC(=Nc2ccccc2C)C(c2nc3ccccc3s2)=C1N (stereo unspecified),–,–,–,59,–,–
COc1ccc(/C=N/NC(=O)C(C)n2cnc3ccccc3c2=O)cc1OC (stereo unspecified),·,·,96,·,·,·
O=C(Cn1c(-c2cncs2)nc2ccccc21)NCc1ccccc1,–,–,–,–,90,–
C/C(=N\Nc1nc2c(s1)CCCC2)c1ccccc1,–,–,–,61.6,–,–
O=C1CC(N2CCN(Cc3ccc4c(c3)OCO4)CC2)C(=O)N1c1ccccc1 (stereo unspecified),–,–,–,61,–,–
COC(=O)c1sc2nc(-c3ccco3)ccc2c1N,–,–,–,·,–,·
Cc1onc(-c2c(F)cccc2Cl)c1C(=O)NC(=S)NC1CCS(=O)(=O)C1 (stereo unspecified),·,·,–,·,·,·
COc1ccc(C(C)=O)cc1CSc1nc2cc(Cl)ccc2o1,–,–,–,–,88,–
Cn1c(-c2ccc(C=O)s2)nc2c3ccccc3c3ccccc3c21,–,–,–,–,–,–
Cn1c(/C=N/n2cnnc2)nc2ccccc21,99,–,–,–,85,–
CC(C)Oc1nnnn1-c1ccccc1,–,–,–,–,–,–
CC(C)(C)c1cc(OC(=O)c2ccncc2)ccc1O,–,–,93,–,–,–
COCCN(C(=O)C1CC1)c1nnc(-c2cccc(C)c2)s1,–,–,·,–,–,–
O=C1CC(Sc2nnc(-c3ccccc3O)o2)C(=O)N1c1ccccc1 (stereo unspecified),·,·,70,·,·,·
COc1ccc(-c2cc3nc(C)cc(N4CC(C)CC(C)C4)n3n2)cc1 (stereo unspecified),–,–,–,–,–,–
O=C(c1cc2ccccc2o1)N1CCN(c2ccccc2Cl)CC1,–,–,·,–,93,–
CSc1ccc(-c2nnn(Cc3ccccn3)n2)cc1,–,–,–,–,–,–
SMILES,NFkB transloc inh,NFkB transloc pot,E-sel TNF inh,VCAM1 TNFa inh,IL1B cytotox,HUVEC tox TNFa
COc1ccc(CSCC(=O)Nc2ccccc2SC)cc1,·,·,–,·,·,·
COn1c2c(c3c4no[n+]([O-])c4ccc31)CCCC2,–,–,–,–,–,–
CN1C(=O)C2(NCCc3c2[nH]c2ccccc32)c2ccccc21 (stereo unspecified),–,–,–,53,–,·
Cc1ccc(NC(=O)Nc2ccc3c(c2)N(C)C(=O)CS3)nc1,–,–,94.1,–,–,–
O=C(c1ccc([N+](=O)[O-])cc1)N(Cc1ccc(Cl)cc1Cl)N1C(=O)CCCC1=O,–,–,–,–,–,–
CC(=O)Nc1ccc(-c2cc(NC(C)=O)n(-c3ccccc3)n2)cc1,–,–,–,–,–,–
CCc1ccc(CC2S/C(=C(\C#N)C(C)=O)NC2=O)cc1 (stereo unspecified),·,·,50,–,·,–
CCOC(=O)Nc1nnc(CCc2ccccc2)s1,100.7,–,–,–,–,–
Cc1nc(CNS(=O)(=O)c2ccc3c(c2)OCCO3)cs1,–,59,–,–,–,–
O=C(c1ccc([N+](=O)[O-])cc1)N(Cc1ccc(Cl)cc1)N1C(=O)CCCC1=O,–,–,–,46,–,–
c1ccc(-n2nnnc2OCCOc2nnnn2-c2ccccc2)cc1,–,–,–,–,94,–
COc1ccc2cc(CN(CCO)C(=O)c3ccccc3F)c(=O)[nH]c2c1,–,–,100,–,–,–
Cc1cc(OCc2ccc(F)cc2)nc(-c2ccccc2O)n1,–,–,·,94.8,–,79.8
CC(C)C(c1nnnn1Cc1ccc2c(c1)OCO2)N1CCN(C)CC1 (stereo unspecified),–,–,42,–,–,–
COc1ccc(NC(=O)COC(=O)CCCc2c[nH]c3ccccc23)cc1,–,–,–,–,–,·
CCC(=O)NC(O)C(=O)c1ccc(C)cc1 (stereo unspecified),32.2,–,–,–,–,–
O=C(NCc1nc(-c2ccccc2)no1)c1ccc2c(c1)OCO2,–,–,100,–,–,–
O=c1nc2n(c3ncccc13)CCCCC2,·,·,–,·,·,·
CCC(CC)C(=O)NCCc1ccc(F)cc1,–,–,–,–,–,–
Cc1cccc(S(=O)(=O)NCC2CCCO2)c1 (stereo unspecified),–,–,–,–,–,–
COc1ccc2nc(NC(=O)c3cc(C)oc3C)sc2c1,–,–,–,–,–,–
Cc1ccc(NC2=NCC(=O)N2C2CCCC2)cc1,·,·,–,·,·,·
Cc1cc(-c2ccccc2)n(-c2ccc(C(N)=O)cc2)n1,·,·,–,·,·,·
Cc1ccc(S(=O)(=O)N(C)C)cc1NC(=S)N1CCCCC1CO (stereo unspecified),·,·,–,·,·,·
Cn1c(=N)n(CC(O)c2ccco2)c2ccccc21 (stereo unspecified),–,–,·,–,–,–
SMILES,NFkB transloc inh,NFkB transloc pot,E-sel TNF inh,VCAM1 TNFa inh,IL1B cytotox,HUVEC tox TNFa
CCOC(=O)N1CCC(NC(=O)c2ccc3c(Cl)c4c(nc3c2)CCCC4)CC1,·,·,–,·,·,·
CN1CCCCc2c1[nH]c1ccccc1c2=O,–,–,–,86,–,–
COC(=O)C1=C(C)NC(C)=C(C(=O)OC)C1C(=O)OCC(=O)N1c2ccccc2CC1C (stereo unspecified),–,–,–,–,–,–
COc1nc(Nc2ccc([N+](=O)[O-])cc2)nc(NC(C)C)n1,·,·,–,·,·,·
O=C(Cn1ncc(Cl)c(Cl)c1=O)N1CCc2ccccc21,·,·,99.6,·,·,·
CCC1Sc2ccccc2N(CC(=O)NCc2ccc3c(c2)OCO3)C1=O (stereo unspecified),·,·,95,·,·,·
CCOc1cccc(C(=O)Nc2cccc(-c3nc4ncccc4o3)c2C)c1,–,–,–,·,–,·
CCCCOc1ccccc1Cn1c(=O)oc2ccc(C)cc21,–,–,–,–,–,–
O=C(Oc1ccccc1N1C(=O)C2CC=CCC2C1=O)c1ccc(Br)cc1 (stereo unspecified),·,·,78.0,·,·,·
O=C(COC(=O)C1CCCCC1)Nc1ccccc1OC(F)F,·,·,–,·,·,·

# High-throughput results as filed in PubChem BioAssay.
